# Source: PubChem BioAssay AID1745850 (National Center for Advancing Translational Sciences (NCATS), 2022)
# Hit rate of the full screen: of about 2,100 compounds, about 260 (12%) were called active. Roughly 58% stayed inconclusive and do not appear here. This is one part of the list. A number with no mark means an inactive call. The call rests on the fitted dose curve; in most records, active means well fitted cell-killing curve with a large enough effect; inconclusive means small, poorly fitted or top-dose-only effect, or effect the other way; inactive means flat fitted curve, though single readings scatter.
# Test: Viability Counterscreen for Confirmatory qHTS for Inhibitors of ATXN expression; further: nearly all actives have a fitted effect of over 50% in size
# Settings: HEK-293 ATXN2-luc cells viability, CellTiter-Fluor, 24 h; activity change, negative = cytotoxicity: at the top concentration
# Source text: PI: Daniel Scoles Ph.D. University of Utah School of Medicine, Salt Lake City, Utah MLPCN Grant: NS073009 Spinocerebellar ataxia type 2 (SCA2) is a multisystem neurodegenerative disease caused by a dominantly acting mutation leading to expansion of a polyQ domain in the ataxin-2 protein (ATXN2). SCA2 patients develop progressive ataxia and later lose function in other neuronal systems. Prominent parkinsonian signs develop in some patients. Like many neurodegenerative disorders, no symptomatic or disease-modifying treatments are known. The primary objective of the proposed research is to identify compounds inhibiting ATXN2 expression and to test them for efficacy in SCA2 mouse models. We have developed a cell-based assay paired with an in vivo mouse model using identical luciferase expression constructs. This approach takes advantage of an ATXN2-luciferase transgene, with the luciferase gene flanked by the upstream and downstream portions of the ATXN2 gene. Here we describe a 5-7 dose quantitative high thoroughput screen (qHTS) for compounds lowering ATXN2 expression. We screened the NIH Molecular Libraries Small Molecule Repository (MLSMR) and NCGC's mechanistically annotated (MIPE) and drug repurposing (NPC) collections of compounds for lowering expression of an ATXN2-luciferase reporter in HEK-293 cells. The assay is a multiplexed cell viability assay to ensure target reduction in the absence of cytotoxicity. Secondary qHTS assays included a CMV-luciferase reporter expressed in HEK-293 cells as well as a biochemical assay using recombinant luciferase to detect inhibitors of the reporter enzyme. Compounds that inhibit ATXN2 expression but is not cytotoxic were selected for confirmatory and secondary screens.
# PROTOCOL TABLE (as described by Inglese J, Shamu CE and Guy RK. 2007) SEQUENCE No. (e.g., 1, 2, 3, etc.); […] (e.g., Cells, Incubation, Reagent, etc.); VALUE; DESCRIPTION. 1; Cells; 4 uL; white, solid bottom, 1536-well Greiner assay plate. 2; Incubation; 2 hr; 37 degree C in 5% humidified CO2. 3; Compounds; 23 nL; Kalypsis pintool (Wako USA) equipped with a 1536-well pin head. 4; Incubation; 24 hr; 37 degree C in 5% humidified CO2. 5; Reagent; 1 uL; Gly-Phe-7-Amino-4-trifluoromethylcoumarin. 6; Incubation; 30 min; 37 degree C in 5% humidified CO2. 7; Detection; Fluorescence; ViewLux plate reader (PerkinElmer). 8; Reagent; 3 uL; SteadyGlo luciferase solution (Promega). 9; Incubation; 5 min; room temperature. 10; Detection; Luminescence; ViewLux plate reader (PerkinElmer). NOTES (numbers refer to Sequence numbers above) 1. S2 cells expressing ATXN2-luciferase reporter were suspended in phenol-red free DMEM and dispensed in assay plates using a Multidrop Combi dispenser (Thermo Fisher Scientific). Wells containing medium only were plated on each plate, and values were used to normalize (100% inhibition) in the luciferase and CellTiter-Fluor assays. 2. Assay plates were incubated. Evaporation was prevented by covering assay plates with metal lids containing holes to allow gas diffusion. 3. Compounds were added in a dose response manner with the final concentrations of 57, 11.4, 2.28, 0.46, 0.091, 0.018, 0.0037 uM. Vehicle-only plates, with DMSO being pin-transferred to columns 5-48, were inserted uniformly at the beginning and the end of each library to monitor and record any shifts in assay performance. 5. 125 uM Gly-Phe-7-Amino-4-trifluoromethylcoumarin (MP Biomedicals) working concentration was used at a final concentration of 25 uM. 7. To assess cell viability; the assay plates were read using the ViewLux high-throughput CCD imager (PerkinElmer), wherein single end-point fluorescence measurement was acquired (excitation 405/10; emission 540/25 nm). 8. Detection reagent SteadyGlo Luciferase (Promega) was added to the assay plate. 10. Luminescence is then measured on the ViewLux imager equipped with a clear emission filter using a 2 sec exposure. […]
# Potency means the concentration at half of the fitted maximal effect.
SMILES,Potency,"activity change, negative = cytotoxicity"
O=C1C=CCC(/C=C/c2ccccc2)O1 (stereo not drawn),20 µM (active),–
CN(C)CCC(c1ccc(Br)cc1)c1ccccn1 (stereo not drawn),–,-18.7% [at 57.5 µM]
COc1ccc2c(Cl)c(C(=O)NN)sc2c1,–,8.74%
CCCNC(=O)c1ccc2c(=O)c(O)c(-c3ccc(F)cc3)[nH]c2c1,–,-12.7% [at 57.5 µM]
COc1cc2c(cc1OC)C(C)N(C(=O)c1cc3c(s1)-c1ccccc1OC3)CC2 (stereo not drawn),–,-24.3% [at 57.5 µM]
c1ccc(CN=C(NCc2ccccc2)NCc2ccccc2)cc1,31.6 µM (active),–
Fc1ccc2[nH]c3c(NCc4ccccc4)ncnc3c2c1,–,-21.4%
Cc1ccc(NC(=O)CCC(=O)c2cc(C)sc2C)nc1,–,-17.9% [at 57.5 µM]
O=C1C=C(Nc2ccccc2O)c2ccccc2C1=O,20 µM (active),–
COc1cc(OC)c(OC)cc1/C=C1\CC(C)C/C(=C\c2cc(OC)c(OC)cc2OC)C1=O (stereo not drawn),17.8 µM (active),–
Nc1ccn(C2OC(COP(=O)(O)O)C(O)C2O)c(=O)n1 (stereo not drawn),–,-26.7% [at 57.5 µM]
CCOC(=O)C(NS(=O)(=O)c1ccc(C)cc1)(C(F)(F)F)P(=O)(OCC(C)C)OCC(C)C (stereo not drawn),–,-12.5%
COc1cc(-c2nnc(SCC(=O)N(Cc3ccccc3)C(C)(C)C)o2)cc(OC)c1OC,–,-20.5%
Cn1c(/C=C/c2ccc(Cl)cc2)c([N+](=O)[O-])c(=O)n(C)c1=O,22.4 µM (active),–
O=C(Nc1ccc[n+](CC(=O)c2cccc3ccccc23)c1)c1ccccc1,3.16 µM (active),–
CCOc1ccccc1NC(=O)N1CCC(c2nc3ccccc3[nH]2)CC1,–,-18.1%
CCOC(=O)c1cnc(-n2nc(C)cc2C)nc1NC1CCCC1,–,-24.9%
COc1ccccc1Cc1c(-c2ccco2)nc2c(C)cc(Br)cn12,10 µM (active),–
Brc1cnc2nc(SCc3nc4ccccc4[nH]3)[nH]c2c1,–,-3.43%
CCN(CC)c1nc(-c2ccccn2)nc(-c2ccccc2)c1C#N,8.91 µM (active),–
O=C(NCC1CC1)c1ccc2c(c1)S(=O)(=O)c1cc(Cl)ccc1C2=O,–,-16.3%
Cc1cccc(OCCCC(=O)Nc2nccs2)c1,–,1.34%
c1ccc2c(c1)c1c(c3ccccc32)CN2CCCC2C1 (stereo not drawn),–,-16.7% [at 57.5 µM]
CC(=O)Nc1ccc(NC2=Nc3ccccc3N3C2=Nc2c(c(C)nn2-c2ccccc2)C3c2ccccc2)cc1 (stereo not drawn),–,21.2%

SMILES,Potency,"activity change, negative = cytotoxicity"
COc1ccc(/C=C2\CN(Cc3ccccc3)C/C(=C\c3ccc(OC)c(O)c3)C2=O)cc1O,12.6 µM (active),–
O=C(CN1c2cccc3cccc(c23)S1(=O)=O)NCc1ccc(Cl)cc1,–,10.1%
COc1ccccc1NS(=O)(=O)c1cccc(C(=O)N/N=C/c2ccc([N+](=O)[O-])o2)c1,15.8 µM (active),–
c1cc2c(cc1-c1cnc3n1CCC3)OCCO2,–,-28.7% [at 57.5 µM]
Cc1cc(C)c2nc(NNC(=O)c3ccc(S(=O)(=O)N4CC(C)CC(C)C4)cc3)sc2c1 (stereo not drawn),11.2 µM (active),–
Cc1ccc(-c2nc3ccc(Cl)cn3c2CC(C)(C)C)cc1,–,-3.49%
Cc1ccc(C(=O)NC(C)CCc2ccccc2)cc1S(=O)(=O)N1CCOCC1 (stereo not drawn),–,-26% [at 57.5 µM]
O=C(C(Br)=Cc1ccccc1)c1ccccc1,7.94 µM (active),–
O=C(NN=Cc1ccc(O)cc1O)c1ccccc1NS(=O)(=O)c1cccs1,–,-21.2%
Cc1ccc(Nc2c(-c3ccccn3)nc3cccc(C)n23)cc1,8.91 µM (active),–
COc1ccc(C2CC(c3ccccc3C(F)(F)F)=NN2c2ccc(S(N)(=O)=O)cc2)cc1 (stereo not drawn),–,13.8% [at 57.5 µM]
Cc1ccc(-c2csc(N3CCN(c4cc5c(cc4Cl)nc(-c4ccncc4)n5CCOCCO)CC3)n2)cc1,–,-22.6% [at 57.5 µM]
c1ccc(COc2ncnc3c2ncn3CCCN2CCN(Cc3cccc4ccccc34)CC2)cc1,25.1 µM (active),–
O=C(NCCc1csc(-c2cccnc2)n1)c1cccc(Cl)c1,–,-18.1% [at 57.5 µM]
Cc1cccc(/C=N/NC(=O)c2cccc(Cl)c2)n1,–,-18.5%
Cn1nnnc1Sc1ncnc2scc(-c3ccc[nH]3)c12,12.6 µM (active),–
COc1ccc(C)cc1Nc1nc(C)nc2sc(C)cc12,–,-13.3%
CCOC(=O)COc1ccc(Br)cc1/C=C/c1[nH]c(=O)[nH]c(=O)c1[N+](=O)[O-],–,-26.2%
Clc1ccc(CSc2ccc(-c3ccccn3)nn2)cc1,–,-14.5%
Cc1cccc(OCCn2cc(/C=N/NC(=O)c3ccncc3)c3ccccc32)c1,–,-6.67%
CCn1c(-c2ccc(C)cc2)nn(CC(=O)NCCc2ccccc2)c1=S,–,-24.9%
COc1cc2cc(C(=O)NC(C)c3cccc4ccccc34)c(N)nc2cc1OC (stereo not drawn),–,-8.62%
Cc1cc(OCC(=O)NC(C)c2ccccc2)ccc1[N+](=O)[O-] (stereo not drawn),–,-7.77%
Cn1c(CO)cnc1S(=O)(=O)Cc1ccc([N+](=O)[O-])cc1,–,-12.7% [at 57.5 µM]
